Consider 36 molecules from PubChem BioAssay (NCATS).

Records with an inconclusive call do not appear. Entries that show only a call come without a potency. Unmarked numbers belong to inactive results. The source made the active and inactive calls. Calls follow the shape of the dose curve; as a rule, active = well fitted cell-killing curve with a large enough effect; inconclusive = small, poorly fitted or top-dose-only effect, or effect the other way; inactive = flat fitted curve, though single readings scatter.

One experiment has as its system OV90. Briefly: Primary qHTS to identify gynecologic anti-cancer compounds using libraries of approved drugs and bioactive compounds (AID 1345084). Also: nearly all actives have a fitted effect of over 55% in size. Particulars: Gynecologic cancer cell panel viability, ATPlite luminescence, 48 h; series mostly up to 57.5 µM. In outline: (§1)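 48 h compound exposure at 37 C, 5% CO2; five-point qHTS. ATPlite luminescence readout of cell ATP.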
As for `Cc1cccc(-c2[nH]ncc2-c2ccc(F)c(-c3cnn(CCO)c3)c2)n1`, the Potency entry was “inactive”.

Turning to `CC1(C)CCC2(C(=O)OC3OC(COC4OC(CO)C(O)C(O)C4O)C(O)C(O)C3O)CCC3(C)C(=CCC4C5(C)CCC(OC6OCC(O)C(O)C6O)C(C)(C)C5CCC43C)C2C1O` (configuration not stated), the activity change, negative = cytotoxicity was -2.98% [at 11.6 µM]. With `CC(=O)O[C@@H]1[C@@H](O)[C@H](O[C@@H]2[C@@H](O)[C@@H](O)[C@H](O[C@H]3[C@H](O[C@H]4[C@H](O[C@H]5CC[C@@]6(C)C(CC[C@]7(C)C6CC=C6[C@@H]8CC(C)(C)CC[C@]8(C(=O)O)CC[C@]67C)[C@]5(C)CO)O[C@H](CO)[C@@H](O)[C@@H]4O)OC[C@@H](O)[C@@H]3O)O[C@H]2C)OC[C@H]1O` (some centres not stated), the activity change, negative = cytotoxicity is 10.1% [at 11.6 µM]. Consider `CN(C)CC#CCCC(=O)C(O)(c1ccccc1)C1CCC1` (configuration not stated), for which the Potency result is “inactive”.

`Cc1cn2c(n1)Cc1ccc(Cl)cc1C(c1ccc(N)cc1)=N2`: the Potency entry is “inactive”. With `CC1(CO)CC(O)[C@]2(C(=O)O)CCC34CC3(C=CC3[C@]5(C)C(CC[C@]34C)C(C)(CO)[C@@H](O)[C@H](O)[C@@H]5O)C2C1` (some centres not stated), the Potency entry is “inactive”. Regarding `CC(=O)O[C@H]1C[C@@](O)(C(C)C)[C@@H]2[C@@H](OC(=O)c3ccc(O)cc3)CC(C)=CC[C@@]12C`, the Potency entry was “inactive”. `Cc1ccc(C(C)C)c(O[C@@H]2O[C@H](CO)[C@@H](O)[C@H](O)[C@H]2O)c1`: the Potency entry is “inactive”. Take `O=C1Nc2ccccc2-c2nc3ccccc3c(=O)n2-c2c(O)cccc21`: the Potency result is “inactive”. As for `COc1ccc(CN2CCN(CCCSc3cc(C(C)(C)C)c(O)c(C(C)(C)C)c3)CC2)c(OC)c1OC`, the activity change, negative = cytotoxicity was 3.61% [at 11.6 µM]. `CN(C)c1ccnc2sc3c(=O)n(N4CCCCCC4)cnc3c12`: the Potency entry was “inactive”. In the case of `Cc1c(C(=O)NCc2cccnc2)nn(-c2ccc(Cl)cc2Cl)c1-c1ccc(Cl)cc1`, the Potency result was “inactive”.

In the case of `CC(C)=CCc1cc2c(cc1O)OC[C@H]1c3ccc(O)cc3O[C@@H]21`, the Potency entry was “inactive”. As for `Cn1cc(-c2ccc(F)c(C(F)(F)F)c2)nc1C1CCN(c2ncnc3[nH]ncc23)CC1`, the Potency entry is “inactive”. As for `O=C(O)CCc1nccc2c1[nH]c1ccccc12`, the Potency result is “inactive”. On the same count and under the same terms, the result for `NS(=O)(=O)c1ccc(N2CCN(CC[C@@H]3OCCc4ccccc43)CC2)cc1` reads “inactive”. Regarding `CC1(C)CC[C@]23CO[C@@]4(CCC5[C@@]6(C)CC[C@H](O[C@@H]7OC[C@H](O[C@@H]8O[C@H](CO)[C@@H](O)[C@H](O)[C@H]8O[C@@H]8OC[C@@H](O)[C@H](O)[C@H]8O)[C@H](O)[C@H]7O)[C@@](C)(CO)C6CC[C@@]5(C)[C@]4(C)CC2=O)[C@@H]3C1` (some centres not stated), the activity change, negative = cytotoxicity was -4.17% [at 11.6 µM]. Regarding `Cc1ccc(CNc2ncnc3ccc(-c4ccc(CO)o4)cc23)o1`, the Potency result is “inactive”. On the same count and under the same terms, for `C/C(=C/CO)CCC1C(C)CCC2C(C)(C)CCCC12C` (configuration not stated) the value was “inactive”. In the case of `C[C@@H]1O[C@@H](O[C@H]2CC[C@@]3(C)C(CC[C@]4(C)C3CC=C3[C@@H]5CC(C)(C)CC[C@]5(C(=O)O[C@@H]5O[C@H](CO)[C@@H](O)[C@H](O)[C@H]5O)CC[C@]34C)[C@]2(C)CO)[C@H](O)[C@H](O[C@@H]2O[C@H](CO)[C@@H](O)[C@H](O)[C@H]2O)[C@H]1O` (some centres not stated), the activity change, negative = cytotoxicity was -0.517% [at 11.6 µM]. Consider `C[C@H](Nc1cc2c(-c3ccc4c(c3)OCO4)noc2cn1)c1ccccc1`, for which the Potency result is “inactive”. Same read-out and setting: the result for `O=C(N[C@H](Cc1cscn1)C(=O)N[C@@H](CC1CCCCC1)[C@@H](O)[C@@H](O)C1CC1)c1nc2ccccc2[nH]1` reads “inactive”; that for `O=C(NCCCc1ccccc1)C1CCC(CNS(=O)(=O)c2cccc3nsnc23)CC1` (configuration not stated), “inactive”; that for `CC(C)c1ccc(NC(=O)Cn2cnc3c2c(=O)n(C)c(=O)n3C)cc1`, “inactive”. Same read-out and setting: for `C=C1C(=O)OC[C@@H]1C/C=C(\C)CC1CC(C)C(=O)O1` (some centres not stated) the value was “inactive”.

A further experiment relates to PA-1. Described as above. The conditions noted are these: Gynecologic cancer cell panel viability, ATPlite luminescence, 48 h; series mostly up to 57.5 µM. In outline:
as §1
In general terms: Cellular ATP, detected with luciferase, serves as a proxy for viable cell number.
For `C[C@@H]1C[C@H](C)CN(CCC(=O)Nc2ccc(Br)cc2)C1`, the Potency result is “inactive”.

Turning to `O=[N+]([O-])c1cn2c(n1)OC[C@@H](OCc1ccc(-c3ccc(OC(F)(F)F)cc3)nc1)C2`, the Potency entry is “inactive”.

For the molecule `O=C(NCC(=O)N1CCCC1)Nc1ccc2cnccc2c1`, the Potency result was “inactive”.

Take `C=C(C)C(=O)O[C@H]1[C@H]2C(=C)C(=O)O[C@@H]2/C=C(\CO)CC/C=C(/C=O)[C@@H]1O`: the Potency entry is “inactive”.

Turning to `COc1c(C)cc(NC(=O)c2nn(Cc3ccc(F)cc3)c3c2CN(C(=O)c2ccc[nH]2)C[C@]3(C)C(N)=O)cc1C`, the activity change, negative = cytotoxicity is 15.5% [at 11.6 µM]. Turning to `O=C(NC1CCC1)c1ccc(C#Cc2cccc(F)c2)nc1`, the Potency result is “inactive”. On the same count and under the same terms, for `COc1ccc(NC(=O)C2C[C@H](C)CC[C@H]2C(C)C)cc1` (some centres not stated) the value was “inactive”. Regarding `CC1(C=O)CCCC2(C)C1CCC13CC(CO)C(CCC12)C3` (configuration not stated), the Potency result is “inactive”. Still for that read-out and setting: for `COc1c2c(nc3occc13)C(CC=C(C)C)(OC)C(O)CC2` (configuration not stated) the value was “inactive”; for `Cn1ncnc1[C@@H]1c2n[nH]c(=O)c3cc(F)cc(c23)N[C@H]1c1ccc(F)cc1`, “inactive”.

For the molecule `O=C(O)c1cccc(-c2ccc(-c3cn(C(=O)N4CCCCC4Cc4ccccc4)nn3)cc2)c1` (configuration not stated), the Potency entry is “inactive”. The same measure, in the same setting: the result for `Cc1cccc(-c2[nH]ncc2-c2ccc(F)c(-c3cnn(CCO)c3)c2)n1` reads “inactive”. As to `CC1(C)CCC2(C(=O)OC3OC(COC4OC(CO)C(O)C(O)C4O)C(O)C(O)C3O)CCC3(C)C(=CCC4C5(C)CCC(OC6OCC(O)C(O)C6O)C(C)(C)C5CCC43C)C2C1O` (configuration not stated), the activity change, negative = cytotoxicity is -14.1% [at 11.6 µM]. Same read-out and setting: the result for `CC(=O)O[C@@H]1[C@@H](O)[C@H](O[C@@H]2[C@@H](O)[C@@H](O)[C@H](O[C@H]3[C@H](O[C@H]4[C@H](O[C@H]5CC[C@@]6(C)C(CC[C@]7(C)C6CC=C6[C@@H]8CC(C)(C)CC[C@]8(C(=O)O)CC[C@]67C)[C@]5(C)CO)O[C@H](CO)[C@@H](O)[C@@H]4O)OC[C@@H](O)[C@@H]3O)O[C@H]2C)OC[C@H]1O` (some centres not stated) reads -1.55% [at 11.6 µM].

Turning to `CN(C)CC#CCCC(=O)C(O)(c1ccccc1)C1CCC1` (configuration not stated), the Potency result is “inactive”. The same measure, in the same setting: for `Cc1cn2c(n1)Cc1ccc(Cl)cc1C(c1ccc(N)cc1)=N2` the value was “inactive”. On to `CC(=O)O[C@H]1C[C@@](O)(C(C)C)[C@@H]2[C@@H](OC(=O)c3ccc(O)cc3)CC(C)=CC[C@@]12C`, for which the Potency entry was “inactive”. Same read-out and setting: for `Cc1ccc(C(C)C)c(O[C@@H]2O[C@H](CO)[C@@H](O)[C@H](O)[C@H]2O)c1` the value was “inactive”.

Consider `O=C1Nc2ccccc2-c2nc3ccccc3c(=O)n2-c2c(O)cccc21`, for which the Potency result is “inactive”. Turning to `COc1ccc(CN2CCN(CCCSc3cc(C(C)(C)C)c(O)c(C(C)(C)C)c3)CC2)c(OC)c1OC`, the activity change, negative = cytotoxicity is 1.3% [at 11.6 µM]. As for `CN(C)c1ccnc2sc3c(=O)n(N4CCCCCC4)cnc3c12`, the Potency entry is “inactive”. Consider `Cc1c(C(=O)NCc2cccnc2)nn(-c2ccc(Cl)cc2Cl)c1-c1ccc(Cl)cc1`, for which the Potency entry is “inactive”.

For `CC(C)=CCc1cc2c(cc1O)OC[C@H]1c3ccc(O)cc3O[C@@H]21`, the Potency result was “inactive”.

`Cn1cc(-c2ccc(F)c(C(F)(F)F)c2)nc1C1CCN(c2ncnc3[nH]ncc23)CC1`: the Potency entry was “inactive”. Consider `NS(=O)(=O)c1ccc(N2CCN(CC[C@@H]3OCCc4ccccc43)CC2)cc1`, for which the Potency entry is “inactive”. Regarding `CC1(C)CC[C@]23CO[C@@]4(CCC5[C@@]6(C)CC[C@H](O[C@@H]7OC[C@H](O[C@@H]8O[C@H](CO)[C@@H](O)[C@H](O)[C@H]8O[C@@H]8OC[C@@H](O)[C@H](O)[C@H]8O)[C@H](O)[C@H]7O)[C@@](C)(CO)C6CC[C@@]5(C)[C@]4(C)CC2=O)[C@@H]3C1` (some centres not stated), the activity change, negative = cytotoxicity was 10.3% [at 11.6 µM]. Turning to `Cc1ccc(CNc2ncnc3ccc(-c4ccc(CO)o4)cc23)o1`, the Potency result is “inactive”. For `C/C(=C/CO)CCC1C(C)CCC2C(C)(C)CCCC12C` (configuration not stated), the Potency result was “inactive”. Same read-out and setting: for `C[C@H](Nc1cc2c(-c3ccc4c(c3)OCO4)noc2cn1)c1ccccc1` the value was “inactive”; for `O=C(N[C@H](Cc1cscn1)C(=O)N[C@@H](CC1CCCCC1)[C@@H](O)[C@@H](O)C1CC1)c1nc2ccccc2[nH]1`, “inactive”. The same measure, in the same setting: for `O=C(NCCCc1ccccc1)C1CCC(CNS(=O)(=O)c2cccc3nsnc23)CC1` (configuration not stated) the value was “inactive”; for `CC(C)c1ccc(NC(=O)Cn2cnc3c2c(=O)n(C)c(=O)n3C)cc1`, “inactive”.
